According to PubChem BioAssay (Tox21):
Active and inactive are the calls of the source. The call rests on the fitted dose curve; in most records, active means well fitted curve in the direction sought with a large enough effect in the repeat runs; inconclusive means weak or mixed curves; inactive means flat fitted curve, though single readings scatter.

assay: qHTS assay to test for compound auto fluorescence at 535 nm (green) in HEK293 cells (AID 720680); conditions: green autofluorescence 485/535 nm; series mostly up to 91.3 µM; fluorescence, % of fluorescein: at the top concentration
On the % scale 0 is the no-effect control and ±100 the full control effect.

| SMILES | fluorescence, % of fluorescein | outcome |
| --- | --- | --- |
| CSC(=O)c1c(C(F)F)nc(C(F)(F)F)c(C(=O)SC)c1CC(C)C | -0.0023% (inactive) | – |
| CCOP(=O)(OCC)Oc1cc(C)nc(C(C)C)n1 | 0.0579% (inactive) | – |
| CCOP(=O)(Sc1ccccc1)Sc1ccccc1 | -0.0202% (inactive) | – |
| CCC1COC(Cn2cncn2)(c2ccc(Cl)cc2Cl)O1 (configuration not stated) | -0.0372% (inactive) | – |
| Clc1ccc(C(Cl)(Cl)Cl)cc1Cl | -0.0771% (inactive) | – |
| Nc1nc(N)nc(Cl)n1 | 0.0199% (inactive) | – |
| ClCBr | 0.0826% [at 95.7 µM] (inactive) | – |
| CC(Cc1ccc2c(c1)OCO2)NO (configuration not stated) | -0.0294% [at 95.7 µM] (inactive) | – |
| C[C@H]1[C@H](c2ccc(Cl)cc2)SC(=O)N1C(=O)NC1CCCCC1 | 0.138% (inactive) | – |
| CCOP(=O)(OCC)Oc1nc(Cl)c(Cl)cc1Cl | 0.0205% (inactive) | – |
| C[N+]1(C)[C@@H]2CC[C@H]1CC(OC(=O)C(CO)c1ccccc1)C2 (some centres not stated) | – | inactive |
| CCOP(=S)(NC(C)C)Oc1ccccc1C(=O)OC(C)C (configuration not stated) | 0.213% (inactive) | – |
| O=S1(=O)OCC2C(CO1)C1(Cl)C(Cl)=C(Cl)C2(Cl)C1(Cl)Cl (configuration not stated) | -0.107% (inactive) | – |
| O=C(O)CCCCCCNC1c2ccccc2CCc2ccccc21 | -0.374% [at 46 µM] (inactive) | – |
| Cc1cnc2c(C(=O)O)c(Cl)ccc2c1 | -0.0388% (inactive) | – |
| C#CCO | 0.0045% (inactive) | – |
| CCCCCCCc1ccc(O)cc1 | -0.0616% (inactive) | – |
| S=C=NCCc1ccccc1 | 0.142% (inactive) | – |
| CC1=C2C[C@H]3[C@@H](CC=C4C[C@@H](O)CC[C@@]43C)[C@@H]2CC[C@]12O[C@@H]1C[C@H](C)CN[C@H]1[C@H]2C | 0.0089% [at 46 µM] (inactive) | – |

| SMILES | fluorescence, % of fluorescein | outcome |
| --- | --- | --- |
| FC(F)C(F)(F)OCC(Cn1cncn1)c1ccc(Cl)cc1Cl (configuration not stated) | -0.0502% (inactive) | – |
| CCCCN(CCCC)C(=S)[S-].CCCCN(CCCC)C(=S)[S-].[Ni+2] | 0.0301% [at 46 µM] (inactive) | – |
| COC(=O)/C=C(\C)OP(=O)(OC)OC | 0.216% (inactive) | – |
| CCN(CC)Cc1nccn1-c1ccc([N+](=O)[O-])cc1C(=O)c1ccccc1Cl | -0.0205% [at 46 µM] (inactive) | – |
| NC1CCC(CC2CCC(N)CC2)CC1 (configuration not stated) | -0.0036% (inactive) | – |
| Nc1ccc(N=Nc2ccccc2)cc1 | -0.202% (inactive) | – |
| Clc1ccc(C(c2ccc(Cl)cc2)C(Cl)Cl)cc1 | – | inactive |
| Oc1cc(Cl)cc(Cl)c1 | -0.0237% (inactive) | – |
| CCCCC(CC)COC(=O)c1ccccc1C(=O)OCC(CC)CCCC (configuration not stated) | -0.118% (inactive) | – |
| CCN(CC)CCc1c[nH]c2ccccc12 | -0.0948% [at 95.7 µM] (inactive) | – |
| c1ccc(Nc2ccc(Nc3ccccc3)cc2)cc1 | 0.0661% (inactive) | – |
| CN(C)C(=S)SSC(=S)N(C)C | – | inactive |
| Oc1ccc2[nH]cc(CCCCN3CC=C(c4ccccc4)CC3)c2c1 | -0.17% [at 46 µM] (inactive) | – |
| CCOP(=S)(OCC)Oc1cc(C)nc(N(CC)CC)n1 | 0.0435% (inactive) | – |
| COc1ccc2[nH]cc(CCN(C(C)C)C(C)C)c2c1 | -0.0274% [at 95.7 µM] (inactive) | – |
| C=CCOC(=O)c1ccccc1N | 0.0175% (inactive) | – |
| CC1(C)[C@H](/C=C2\CCSC2=O)[C@@H]1C(=O)OCc1coc(Cc2ccccc2)c1 | 0.0065% (inactive) | – |
| Nc1ccccc1-c1ccccc1 | -0.0319% (inactive) | – |
